Pf growth 48h: inhibits P. falciparum growth in the first generation, 48 h. P. falciparum luciferase growth in erythrocytes, 48 h. Potency, µM (highest dose often 28.7 µM), inactives show at the top dose activity change, negative = inhibition, hits mostly inhibitors. 310,000 tested, 5.9% active; also: potency is read from the fitted curve at half-maximal effect; % is scaled to controls: 0 for no effect and ±100 for the full control effect
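First compound was added to culture medium, then infected red cells at 0.1% parasitemia and 2% hematocrit (final). After incubation at 37 C under 5% CO2, luciferase detection reagent was dispensed and light output recorded.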
Cycloheximide cs: affects cycloheximide protein synthesis inhibition readout, counter-screen. cell reporter, cycloheximide protein synthesis inhibition counterscreen. max response, %. 300,000 tested, 12% active; in the data active = max response mostly above about 13%, no sharp cut-off; inactive = mostly below about 14%; also: read at 38.3 µM for the half of the compounds with a filed dose; 0% is about no effect
Shiga toxin inh: blocks Shiga toxin action in Vero cells; Vero cells, Shiga toxin protein synthesis inhibition reporter; inhibition, % at 38.7 µM; 290,000 tested, 9.2% active; in the data active = inhibition mostly above about 28%, no sharp cut-off; inactive = mostly below about 43%; also: 0% is about no effect
NS1 inh: blocks influenza NS1 protein function. Potency, µM (top dose mostly 46.1 µM), inactives show at the top dose activity, positive = more growth. 270,000 tested, 0.4% active. AID 2326; calls by dose curve; also: potency is read from the fitted curve at half-maximal effect; actives are rising curves; nearly all actives have a fitted effect of over 50% in size
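A cell-based growth assay was used: compounds that relieve NS1-induced slow growth of budding yeast raise OD600. Assay medium was yeast nitrogen base with ammonium sulphate and -URA supplement, pH 6.0, with 2% galactose.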
Pf growth 96h: P. falciparum growth inhibition at 96 hour, primary screen for plastid delayed-death inhibitors; P. falciparum luciferase reporter growth, 96 h; 320,000 tested, 6.9% active; Potency, µM (top dose mostly 28.7 µM), for inactives: top-dose activity change, negative = inhibition, usual class: inhibitors; also: potency is read from the fitted curve at half-maximal effect; % is scaled to controls: 0 for no effect and ±100 for the full control effect
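Two parasite generations (96 h, 37 C, 5% CO2) of compound exposure in infected erythrocytes (0.05% parasitemia, 2% hematocrit). Luciferase-reporter P. falciparum; decreased luminescence indicates inhibited growth, aimed at apicoplast-acting delayed death.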
Numbers without * were called inactive; u = inconclusive; x = no result given. The list is not random: actives were taken first. Their share in the collection is about 21%. Unless noted, calls follow the shape of the dose curve; as a rule, active = well fitted inhibition curve with a large enough effect; inconclusive = small, poorly fitted or top-dose-only effect, or another doubt; inactive = no such curve, though single readings can be large or run the other way.

SMILES | Pf growth 48h | Cycloheximide cs | Shiga toxin inh | NS1 inh | Pf growth 96h
CC(=O)Nc1ccc(SCC(Cc2ccccc2)N2CCN(CC(C)C)CCC2=O)cc1 (stereo not drawn) | x | -3 | -8 | x | x
Cc1ccc(NC(=O)Nc2cccc([N+](=O)[O-])c2)nc1 | 83% | 20* | 85* | x | u
Cc1cccc(NS(=O)(=O)c2ccc(OCC(=O)N3CCCC3)cc2)c1 | -8% | -1 | -18 | 8% | u
O=C(Cc1ccc(Cl)cc1)Nc1ccccn1 | 39% | 36* | 24 | -3% | -1%
Cc1ccc(OCc2ccc(C(=O)NCc3cccnc3)cc2)cc1C | -1% | 33* | 52* | -12% | 21%
COc1cccc(-n2c(CCn3nc(C)c([N+](=O)[O-])c3C)n[nH]c2=S)c1 | -11% | 10 | -3 | 8% | 13%
O[C@@H]1COC(Nc2ccc(N=Nc3ccccc3)cc2)C[C@@H]1O (stereo partly drawn) | 132% | 62* | 95* | -8% | 103%
N/C(=N\OC(=O)COc1ccccc1Cl)c1ccccn1 | 343% | 45* | 65* | -10% | 37%
Cc1oc(-c2ccccc2)nc1C(=O)OCC(=O)NCc1ccccc1 | -1% | x | x | x | 20%
O=C(/C=C/c1ccc2c(c1)OCO2)Nc1cccnc1 | 440% | 36* | 91* | x | -19%
CCOC(=O)C1(Cc2ccccc2)CCCN(C(=O)c2cnn(CC)c2)C1 (stereo not drawn) | 14% | 29* | 73* | -3% | u
CN1CCCNc2nc3ccccc3nc21 | 82% | 35* | 84* | -43% | u
CCc1ccc(-c2nc(CS(=O)CC(=O)NCc3ccco3)c(C)o2)cc1 (stereo not drawn) | 10% | -5 | -4 | 29% | u
COc1ccc(NC(=O)C(C)Sc2nnc3c4c(nc(-c5ccc(OC)cc5)n23)CC(C)(C)OC4)cc1 (stereo not drawn) | 2.9µM* | -2 | -1 | 0% | u
Cc1cc(-c2nnc(CCC(=O)NC(C)c3cccc4ccccc34)o2)no1 (stereo not drawn) | -17% | 6 | 15 | 1% | 12µM*
COc1cccc(-n2c(SCC(=O)N3CCOCC3)nc3c([nH]c4ccccc43)c2=O)c1 | x | x | x | 7% | x
CCOC(=O)/C(C#N)=C/Nc1ccccc1OC | 68% | 25* | 43* | -8% | 3%
CCc1nc2ccc(C(=O)Nc3nnc(C)s3)cc2nc1CC | -18% | 12* | 16 | 5% | 39%
CCN(CC)S(=O)(=O)c1ccc(N=Cc2c(C)c(C#N)c(=O)n(C)c2O)cc1 | 16% | 4 | 2 | 13% | 18%
CC(=O)NCCc1nc2cc(NC(=O)c3ccc(F)cc3)ccc2n1C | 142% | 54* | 44* | -3% | 296%
Cc1ccc2c(c1)C1CN(C)CCC1N2C(=S)NC(=O)c1ccc(Cl)cc1Cl (stereo not drawn) | u | -2 | -3 | -5% | 5.9µM*
Cc1cccc(N2C(=O)CC(c3ccc(F)cc3)C3=C2COC3=O)c1 (stereo not drawn) | -1% | 4 | 8 | x | u
Clc1nc(-c2cccnc2)nc2scc(-c3ccccc3)c12 | 12µM* | 29* | 40* | -7% | 1µM*
CC(C)(C)/C(O)=C/c1nc2ccccc2[nH]c1=O | 28% | 6 | 11 | 6% | 38%
Cn1nnnc1SCc1cccc2ccccc12 | 23% | 7 | 25 | x | -7%
SMILES | Pf growth 48h | Cycloheximide cs | Shiga toxin inh | NS1 inh | Pf growth 96h
CC1(C)CC(=O)c2sc(NS(=O)(=O)Cc3ccccc3)nc2C1 | 30% | 27* | 41* | 7% | 2%
O=C1c2ccccc2C(=O)N1CCc1csc(-c2ccc(F)cc2)n1 | 55% | 8 | 10 | -23% | 81%
O=C(NCc1ccncc1)c1nc(-c2cccs2)no1 | 9% | -2 | 2 | x | -2%
CN1CCC(=NNC(=O)C(=O)Nc2cccc(Br)c2)CC1 | -11% | 1 | 13 | x | -1%
COc1ccc(C(CCN2CCN(c3ccccc3)CC2)c2c(O)cc(OC)cc2OC)cc1 (stereo not drawn) | 1µM* | -5 | -11 | -1% | 0.47µM*
COc1ccc(-c2cc(C(=O)NCc3cccs3)no2)cc1OC | x | x | x | -20% | x
CC(NC(=O)/C=C/c1cnc2ccccc2n1)C12CC3CC(CC(C3)C1)C2 (stereo not drawn) | u | 5 | -4 | -4% | -92%
CCOc1ccc(-c2nnc(SCC(=O)NC(C)(C)C)nc2-c2ccc(OCC)c(OC)c2)cc1OC | 2.3µM* | -3 | -4 | 3% | u
N#C/C(=C\Nc1ccccc1SC(F)(F)F)c1nc(-c2ccccc2)cs1 | u | -6 | -7 | 2% | u
O=C(CN1CSCC1=O)N1CCN(S(=O)(=O)c2cc(C(F)(F)F)ccc2Cl)CC1 | u | x | x | x | 3%
O=C(N/N=C/c1ccccc1O)c1cccc2ccccc12 | 12µM* | 13* | 21 | 21% | 214%
CC(=O)OCC(NC(=O)C(C)NC(=O)OC(C)(C)C)C1OC(n2cc(C)c(=O)[nH]c2=O)C(OC(C)=O)C1OC(C)=O (stereo not drawn) | x | 8 | -9 | x | x
CCOc1ccc(/C=N/NC(=O)c2nnn(-c3nonc3N)c2-c2cccs2)cc1 | 14% | 11 | 4 | -8% | -8%
CC(=O)N1CCc2cc(S(=O)(=O)NCC(=O)NCc3ccc(Cl)cc3)ccc21 | u | -1 | -3 | -4% | 20%
COc1ccccc1C(=O)N/N=C/c1ccc2c(c1)OCO2 | 95% | 35* | 89* | -6% | -7%
COc1cc(C2CC(c3cccs3)=NN2C(=O)CCl)ccc1OC(F)F (stereo not drawn) | u | 15 | 63* | -15% | u
COc1ccccc1C(=O)Nc1ccc2c(c1)nc(CCNC(C)=O)n2C | 152% | 17* | 26 | 7% | u
Cc1ccc2c(c1)COc1c3ccc(C(=O)N[C@@H](C)CO)cc3nn1-2 | 218% | 42* | 53* | -2% | 21%
O=C(N/N=C/C=C\c1cccc([N+](=O)[O-])c1)c1cccnc1 | -2% | -1 | 12 | 4% | 23%
O=S(=O)(c1ccc(Cl)cc1)N1CCN(S(=O)(=O)N2CCCCCC2)CC1 | 14% | 1 | -3 | 7% | u
COc1cc(/C=C/C(=O)c2ccc([N+](=O)[O-])o2)ccc1O | 13µM* | x | x | x | u
COc1cc(C(=O)Nc2ccc3c(c2)ncn3C(C)(C)C)cc(OC)c1OC | u | -1 | -3 | -21% | u
Cc1csc(NC(=O)c2ccc(S(=O)(=O)N3CCCC3)cc2)n1 | 55% | 17* | 39 | -2% | -2%
O=C(NC1CCCCC1)C(c1ccc2ncccc2c1)N(Cc1cccs1)C(=O)c1cccs1 (stereo not drawn) | 12µM* | 12 | -23 | -34% | u
CC1CN(c2ncnc3c2oc2ccccc23)CC(C)O1 (stereo not drawn) | -21% | 10 | 14 | -43% | u
CN(C)S(=O)(=O)c1ccc(N2CCCC2)c(C(=O)Nc2nc(-c3ccc(F)cc3)cs2)c1 | 9.3µM* | -1 | -8 | 8% | u
Cc1ccccc1NC(=S)N(Cc1cccnc1)Cc1ccco1 | u | -2 | -7 | 5% | 1.9µM*
CCc1cc(-c2nc(N)ncc2-c2ccc(Br)cc2)c(O)cc1OC | -4% | -2 | -14 | -1% | 19%
